The values that follow come from PubChem BioAssay (Tox21).

Records with an inconclusive call do not appear. The source made the active and inactive calls. Calls follow the shape of the full dose curve.
% is scaled to controls: 0 for no effect and ±100 for the full control effect.

The test in a line: qHTS assay for small molecule agonists of the p53 signaling pathway - cell viability (AID 651633).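 Also: p53RE-bla HCT reporter cells with a stable beta-lactamase p53 reporter; nearly all actives have a fitted effect of over 30% in size.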 Particulars: p53RE-bla HCT-116 viability, ATP luminescence, 16 h; series mostly up to 83.3 µM. The text has this:
National Center for Advancing Translational Sciences [NCATS]
NIH Chemical Genomics Center [NCGC]
U.S. Environmental Protection Agency [EPA]
National Institutes of Environmental Health Sciences [NIEHS]
National Toxicology Program [NTP]
U.S. Food and Drug Administration [FDA]
p53, a tumor suppressor protein, is activated following cellular insult, including DNA damage and other cellular stresses. The activation of p53 regulates cell fate by inducing DNA repair, cell cycle arrest, apoptosis, or cellular senescence. The activation of p53, therefore, is a good indicator of DNA damage and other cellular stresses. […] The activation of the reporter gene under culture conditions can be detected by fluorescence intensity. This cell line was used to screen the Tox21 compound library in a 1536-well plate format and to identify agonists that activate the p53 signaling pathway.
Tox21 Assay Protocol Summary:
The p53RE-bla cells were dispensed at 4,000 cells/5 ul/well in 1536-well black wall/clear bottom plates using a Multidrop dispenser. After the assay plates were incubated at a 37 C/5% CO2 incubator for 5 hours, 23 nL of compounds dissolved in DMSO, positive controls or DMSO only was transferred to the assay plate by a pin tool. The plates were incubated at 37 C for 16 hours. After 1 uL of LiveBLAzerTM B/G FRET substrate was added using a Flying Reagent Dispenser, the plates were incubated at room temperature for 2 hours, and fluorescence intensity was measured by an Envision plate reader.
For cell viability readout that measures cytotoxicity, 4 ul/well of CellTiter-Glo reagent was added into the assay plates using a Flying Reagent Dispenser. After 30 min incubation at room temperature, the luminescence intensity in the plates was measured using a ViewLux plate reader.
In the case of `CCCCOC(=O)C(=O)OCCCC`, the compound was classed as inactive.

Turning to `CCCCCC(=O)OCC`, the compound was classed as inactive.

Take `CCC(=O)OCCC(C)CCC=C(C)C` (stereo not given): the compound was called inactive.

For `O=C(O)CCNC(=O)c1ccccc1`, the compound was called inactive.

Turning to `BrC/C=C/CBr`, the outcome was inactive.

For the compound `O=C(Oc1ccccc1C(=O)O)c1ccccc1O`, the outcome was inactive.

For the compound `CC(=O)Nc1ncc([N+](=O)[O-])s1`, the result was inactive.

Regarding `c1ccc(CNc2ncnc3nc[nH]c23)cc1`, the compound was called inactive.

For `CC(=O)c1ccc(OCC(=O)N2CCCCC2)cc1`, the call was inactive.

For the compound `CC(C)CCCCCCOC(=O)C1CCCCC1C(=O)OCCCCCCC(C)C` (stereo not given), the outcome was inactive.

As for `CC(C)(CO)[C@@H](O)C(=O)NCCCO`, the call was inactive.

On to `CCCCC(=O)N(C)C`, for which the result was inactive.

As to `CCC(C)(C)C1CCC(=O)CC1`, the compound was called inactive.

`CC(=O)/C=C/c1ccco1`: the result was inactive.

As for `CCC1COC(=O)O1` (stereo not given), the outcome was inactive.

In the case of `O=C(O)/C=C/c1ccccc1`, the call was inactive.

For `O=C(/C=C/c1ccccc1)NCCO`, the outcome was inactive.

`CCCCC(CC)COC(=O)c1ccccc1` (stereo not given): the compound was called inactive.

As for `O=C1OC(=O)c2ccccc21`, the result was inactive.

`CC(C)CCCC(C)CC=O` (stereo not given): the compound was classed as inactive.

`C1CCN2C[C@@H]3C[C@@H](CN4CCCC[C@@H]34)[C@H]2C1`: the call was inactive.

For the compound `COC(=O)CCC(=O)O`, the compound was called inactive.

For the compound `CCS(=O)(=O)CCn1c([N+](=O)[O-])cnc1C`, the outcome was inactive.

With `COc1cc(C=O)ccc1OC(=O)C(C)C`, the compound was classed as inactive.

As for `C1=CCC(c2ccccc2)CC1` (stereo not given), the call was inactive.

`C=CCOCC(O)CCl` (stereo not given): the compound was classed as inactive.

On to `Cc1cccc(C(=O)O)c1[N+](=O)[O-]`, for which the call was inactive.

Consider `Cc1nc(C)nc(N2C[C@@H](C)N(c3ccnc([C@@H](C)O)n3)[C@@H](C)C2)n1`, for which the result was inactive.

`Nc1c(NC/C=C\COc2cc(CN3CCCCC3)ccn2)c(=O)c1=O`: the outcome was inactive.

For the compound `CCCCCCCCOC(C)=O`, the outcome was inactive.

Regarding `CCN(CCC#N)c1ccccc1`, the compound was called inactive.

As for `CCCCCCCCC(=O)OCC`, the call was inactive.

Take `Cc1cccc(Nc2ccncc2S(=O)(=O)NC(=O)NC(C)C)c1`: the compound was classed as inactive.

`O=CO`: the activity change, negative = cytotoxicity is 17.2% [at 8.08 µM] (inactive).

Consider `C=CC(C)(O)CC/C=C(\C)CC` (stereo not given), for which the compound was called inactive.

For the compound `Cc1ncc([N+](=O)[O-])n1CC(O)CCl` (stereo not given), the compound was classed as inactive.

For the compound `CC1=CC[C@H](CC=O)C1(C)C`, the compound was classed as inactive.

Regarding `NCCc1ccn[nH]1`, the compound was classed as inactive.

With `CCCCCCCCCCCCC1CO1` (stereo not given), the compound was classed as inactive.

Regarding `OCCCCCCCl`, the call was inactive.
